# NPSR antagonist = qHTS Assay for Antagonists of the Neuropeptide S Receptor: cAMP Signal Transduction. Q6W5P4. CHO-NPSR cells, cAMP TR-FRET, antagonist mode. AID 1461, 2008. 1% of 220,000 active. Potency, µM (series often up to 38.3 µM), without a hit: top-dose activity change, negative = inhibition, hits mostly inhibitors; further: on the % scale 0 is the no-effect control and ±100 the full control effect; nearly all actives have a fitted effect of over 50% in size
# Target sequence (Q6W5P4 whole entry, looked up): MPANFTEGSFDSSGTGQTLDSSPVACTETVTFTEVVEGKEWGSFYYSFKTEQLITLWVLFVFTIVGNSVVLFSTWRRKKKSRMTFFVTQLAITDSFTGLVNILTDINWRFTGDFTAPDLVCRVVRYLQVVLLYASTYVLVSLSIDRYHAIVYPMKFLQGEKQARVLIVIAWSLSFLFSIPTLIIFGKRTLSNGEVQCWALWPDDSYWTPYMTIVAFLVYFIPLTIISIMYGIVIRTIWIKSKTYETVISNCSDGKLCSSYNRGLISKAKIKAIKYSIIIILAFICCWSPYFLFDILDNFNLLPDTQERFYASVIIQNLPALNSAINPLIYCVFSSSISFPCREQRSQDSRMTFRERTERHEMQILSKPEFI
# HttQ103 aggreg = qHTS Multiplex Assay to Identify Dual Action Probes in a Cell Model of Huntington: Aggregate Formation (GFP); PC12 HttQ103-GFP aggregates, Acumen cytometry, 40 h; Potency, µM (highest dose often 46.1 µM), for the others: at the top dose activity change, negative = inhibition, actives largely listed as inhibitors; 1.1% of 220,000 active; AID 1688, 2009; further: on the % scale 0 is the no-effect control and ±100 the full control effect; nearly all actives have a fitted effect of over 60% in size
#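 Aggregate formation scored by laser-scanning cytometer (488 excitation, 500–530 emission) in lysed PC12 cells expressing Q103-GFP after 100 nM tebufenozide induction; library tested in dose series, with ATPLite reagent added in the multiplex.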
# IMPase Li inh = qHTS Assay for Identifying the Cell-Membrane Permeable IMPase Inhibitors: Potentiation with Lithium; Potency, µM (top dose mostly 59.4 µM), inactives show at the highest dose activity, negative = IMPase inhibition, most hits filed as inhibitors; AID 1457, 2008; CHO-M1 cells, IP1 TR-FRET (IP-One), carbachol + lithium; 0.35% of 210,000 active;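 further: IP1 builds up when IMPase is blocked and the TR-FRET signal falls; plate controls were basal vehicle for no effect and high inhibitor control for full effect; nearly all actives have a fitted effect of over 50% in size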
#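 Steps: plate 2000 CHO-M1 cells per well and culture 16–30 h; add compound and lithium; incubate 30 min, 37C; add d2-IP1 tracer and Eu cryptate anti-IP1 antibody in lysis buffer; read after 10 min at room temperature.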
# ERK EGF block = qHTS Assay for Inhibitors of the ERK Signaling Pathway using a Homogeneous Screening Assay; Stimulation with EGF | HEK293-V1b, EGF-stimulated phospho-ERK AlphaScreen | Potency, µM (top dose mostly 11.5 µM), for the others: at the highest dose activity change, negative = inhibition, most hits filed as inhibitors | 0.41% of 130,000 active | AID 1454, 2008;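 further: plate controls were stimulated vehicle wells for no effect and unstimulated vehicle basal for full effect; nearly all actives have a fitted effect of over 55% in size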
#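 V1b-HEK293, 1% FBS o/n; cpd 30 min 37C; EGF 25 nM final, 5 min; lyse 10 min; AlphaScreen beads 5 h RT. Normalized DMSO basal vs EGF max; Hill AC50.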
# HTT cytoprotect = qHTS Multiplex Assay to Identify Dual Action Probes in a Cell Model of Huntington: Cytoprotection (ATP); PC12 HTT-Q103 induced, cytoprotection, ATP luminescence, 40 h; Potency, µM (top dose mostly 56.4 µM), for the others: cytoprotection (ATP increase), actives largely listed as activators; 0.14% of 230,000 active; AID 1471, 2008; further: % of control where 0% means no effect; nearly all actives have a fitted effect of over 45% in size
#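 Cells were plated at 1500 per well in phenol red-free DMEM with 5% equine and 5% calf serum. Tebufenozide (100 nM final) and compounds were added, then ATPlite reagent, and luminescence was read.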
# * = called active by the depositor; ? = inconclusive; . = no result shown; [ ] = dose if it differs, or a comment. A selection: hits, their analogues and other compounds. The true share with any hit is near 1.9%. The call rests on the fitted dose curve; in most records, active means well fitted curve in the direction sought with a large enough effect; inconclusive means small, poorly fitted or top-dose-only effect, or another doubt; inactive means no such curve, though single readings can be large; an effect the other way counts as inactive or inconclusive. Potency means the concentration at half of the fitted maximal effect.
SMILES,NPSR antagonist,HttQ103 aggreg,IMPase Li inh,ERK EGF block,HTT cytoprotect
C[C@H]1[C@@H](OC(=O)CCC(=O)O)OC2OC3(C)CC[C@H]4[C@H](C)CC[C@@H]1[C@@]24OO3 (some centres undefined),.,3.16µM*,.,.,-97.3%
O=C(Nc1c(C(=O)Nc2cccc(F)c2)oc2ccccc12)c1ccc2c(c1)OCO2,?,-12.5%,14.1µM*,.,-13.4%
N#Cc1cc2c(OCC(O)CN3CCN(C(c4ccccc4)c4ccccc4)CC3)cccc2[nH]1 (centres undefined),.,.,37.5%,.,-137.8%
COc1ccc(/C(C)=N/NC(=O)CNC(=O)C2COc3ccccc3O2)c(OC)c1 (centres undefined),24.9%,0.3%[9.22 µM],.,-12.4%[57.5 µM],-5.0%[10 µM]
COCCn1c(C(=O)N2CCCC2)cc2c1C[C@H]1CN(C(=O)c3ccccc3)[C@@](Cc3ccccc3)(C(=O)OC)[C@@H]21,.,.,10.3%,11.7%,8.6%
CC1OC(n2cc(F)c(=O)[nH]c2=O)C(O)C1O (centres undefined),.,.,5.2%,5.2%,.
COc1ccc(NC2=C(NCCO)C(=O)c3ccccc3C2=O)cc1,-30.5%,-0.8%,38.2%,?,-15.1%[10 µM]
C/C(=N\NC(=O)c1ccc(CN2CCc3ccccc3C2)cc1)c1ccccc1O,5.6%,10µM*,1.4%,?,-170.9%
COC(=O)[C@@H]1C[C@@]2(O)[C@H](O)[C@H](O)[C@H](O)C[C@H]2N1Cc1ccc(N2CCN(C)CC2)cc1,.,.,-5.0%,2.3%,-27.2%
O=C(Cc1ccccc1)Nc1nc2ccc(Cl)cc2c2nc(-c3ccco3)nn12,.,.,?,18.9%,-22.5%
COc1ccccc1-n1c(-c2ccccc2)c[n+]2c1CCc1ccccc1-2,-15.2%,2.24µM*,23.1%,-9.2%,-86.8%
O=C(COC(=O)/C=C/c1cccs1)Nc1nc(-c2ccccc2)cs1,-6.9%,11.3%,6.4%,0.4%,.
O=C(O)CSc1ccc2ccccc2n1,20.7%[46.1 µM],5.5%,7.08µM*,.,-6.7%[10 µM]
Cc1ccc(Nc2nc(NCc3ccco3)c3ccccc3n2)cc1,-47.6%,11.2µM*,8.9%,?,-91.7%
COc1ccc(CNCCC(c2ccccc2)C2CCOC(C)(C)C2)cc1 (centres undefined),-17.3%,-0.9%,11.4%,1.6%,.
COc1ccc(OC)c(-c2cc(C3CCN(c4cc(Cl)nc(N)n4)CC3)[nH]n2)c1,?,-28.6%,19.4%[38.3 µM],.,-123.3%
COc1ccc(CN(CCC(c2ccccc2)c2ccc(OC(C)C)cc2)C(=O)CCl)cc1OC (centres undefined),10µM*,?,14.0%,.,9.9%[10 µM]
c1ccc(-c2nc(NCc3ccco3)c3ccccc3n2)nc1,-10.4%[46.1 µM],17.8µM*,6.1%[38.3 µM],.,-71.5%
CCOC(=O)N1CCC(N2C(=O)c3ccccc3C2Nc2ccc(S(=O)(=O)N3CCCCC3)cc2)CC1 (centres undefined),10µM*,9.9%,13.1%,-5.4%,-37.4%
COc1ccc(Oc2ncc3nc(-c4ccc(OC)cc4)c(=O)n(Cc4cccs4)c3n2)cc1,.,.,?,-6.5%,?
COC1=C(Nc2ccc(O)cc2)C(=O)c2ccccc2C1=O,-32.7%,15.4%,40.1%,?,7.5%[10 µM]
O=C(CNC(=O)c1cccc(F)c1)N/N=C/c1cc(Br)ccc1OC(=O)/C=C/c1ccco1,-27.8%,8.91µM*,-5.6%,-3.4%,.
O=C(NNc1nc2cc3c(cc2s1)OCO3)c1cccc(F)c1,18.6%,15.0%,-1.7%,17.8µM*,.
CCCOc1ccc(-c2nn(-c3ccccc3)cc2/C=C2\SC(N)=NC2=O)cc1,3.98µM*,1.7%,?,7.2%,-19.0%[10 µM]
CCc1ccc2nc(N3C(=O)C(O)=C(C(=O)c4ccco4)C3c3cccs3)sc2c1 (centres undefined),10µM*,-3.5%,-29.3%,-0.2%,-5.5%[10 µM]
SMILES,NPSR antagonist,HttQ103 aggreg,IMPase Li inh,ERK EGF block,HTT cytoprotect
COc1cccc(-n2nc(C(N)=O)c(O)cc2=O)c1,7.1%,1.6%,-1.4%,-3.0%,-14.9%
COC(=O)[C@@]1(Cc2ccc(OC)cc2)[C@H]2c3cc(C(=O)N4CCCC4)n(Cc4ccc(Cl)c(C(F)(F)F)c4)c3C[C@H]2CN1C(=O)c1ccccc1,.,.,1.1%,-9.0%,10µM*
CC(C)(C)NC(=S)NNC(=O)c1cccc(Br)c1,-36.0%,11.2µM*,2.5%,9.0%,-141.1%
CC(C)c1ccc(C2CC(=O)N3CN(C)CSC3=C2C#N)cc1 (centres undefined),-26.8%[46.1 µM],-10.3%,3.5%[38.3 µM],.,11.0%
COCc1ccc(O)c2ncccc12,3.98µM*,11.2µM*,23.2%[38.3 µM],.,-73.0%[10 µM]
CN(C)C1C(=O)C(C(N)=O)C(=O)C2(O)C(=O)C3C(=O)c4c(O)ccc(Cl)c4C(O)C3CC12 (centres undefined),.,.,10µM*,.,?

# Screens (PubChem BioAssay)
